Measured values reported in the supplement of paper PMC12350171.
Where a name gives a salt, the structure may show the parent alone. Unmarked numbers belong to inactive results.

Experiments:
Conditions in all cases: 20 µM
[1] = test system: Salmonella enterica typhimurium; assay: growth AUC normalised to DMSO control (fraction of control); higher = less growth inhibition, active = hit call of the paper
Procedure, shortened: (§1)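 For the AUC endpoint, growth curves were integrated by the trapezoidal rule up to the exponential-to-stationary transition and normalised to DMSO controls on the same plate. The curves came from OD578 readings taken hourly for 24 h, in three biological replicates. Pathogens had been passaged anaerobically twice and inoculated at an OD578 of 0.01 into pre-reduced mGAM plates carrying 20 μM compound and 1% DMSO, sealed with breathable membranes. Medium for Haemophilus parainfluenzae also contained hemin and NAD.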

Shigella flexneri = assay: as above
Procedure, shortened: as §1

Vibrio cholerae = assay: as above
Procedure, shortened: as §1

[2] = test system: Yersinia pseudotuberculosis; assay: as above
Procedure, shortened: as §1

P. vulgatus RND KO = assay: growth AUC normalised to DMSO control (median) (fraction of control); higher = less growth inhibition, active = hit call of the paper
Procedure, shortened: (§2)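 Each strain went through two overnight passages under anaerobic conditions before growth in mGAM in 96-well plates, starting at OD578 0.01, with each compound from the approved-drug library at 20 μM and 1% DMSO. Inside an anaerobic incubator, OD578 was recorded every hour for 24 h. Growth curves were cut off at entry into stationary phase, and the area under the curve was calculated by the trapezoidal rule and normalised to vehicle wells on the same plate. Reported values are medians of three biological replicates.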

P. vulgatus WT = assay: as above
Procedure, shortened: as §2

[3] = test system: S. enterica typhimurium WT; assay: as above
Procedure, shortened: as §2

[4] = test system: S. enterica typhimurium tolC KO; assay: as above
Procedure, shortened: as §2
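For growth AUC normalised to DMSO control (median) in this document: active when median AUC fell below 0.1.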

Row | Compound | growth AUC normalised to DMSO control [1] | growth AUC normalised to DMSO control (Shigella flexneri) | growth AUC normalised to DMSO control (Vibrio cholerae) | growth AUC normalised to DMSO control [2] | growth AUC normalised to DMSO control (P. vulgatus RND KO) | growth AUC normalised to DMSO control (P. vulgatus WT) | growth AUC normalised to DMSO control [3] | growth AUC normalised to DMSO control [4]
1 | CC[C@H](C)C(=O)O[C@H]1C[C@@H](C)C=C2C=C[C@H](C)[C@H](CC[C@@H]3C[C@@H](O)CC(=O)O3)[C@H]21 [Lovastatin] | 0.999 | 0.997 | 0.995 | 0.999 | 0.958 | 0.928 | 0.99 | 0.967
2 | O=C1Cc2cc(CCN3CCN(c4nsc5ccccc45)CC3)c(Cl)cc2N1 [Ziprasidone  hydrochloride monohydrate] | 1.02 | 1.06 | 1.01 | 1 | 1.03 | 1.07 | 1.02 | 1
3 | CC1(C)S[C@@H]2[C@H](NC(=O)Cc3ccccc3)C(=O)N2[C@H]1C(=O)O [Benzylpenicillin sodium] | 0.0129 (active) | 0.9 | 0.136 (active) | 0.101 (active) | 0.0105 (active) | 0.00991 (active) | 0.0318 (active) | 0.0065 (active)
4 | OCc1cc(C(O)CNCCCCCCOCCCCc2ccccc2)ccc1O (configuration not stated) [Salmeterol] | 0.997 | 0.995 | 1 | 0.959 | 0.977 | 0.962 | 0.995 | 0.946
5 | Clc1ccc(C(Cn2ccnc2)OCc2csc3c(Cl)cccc23)c(Cl)c1 (configuration not stated) [Sertaconazole nitrate] | 1.02 | 1.06 | 1.05 | 0.913 | 1 | 1.01 | 1.01 | 0.935
6 | CC1(C)O[C@@H]2C[C@H]3[C@@H]4C[C@H](F)C5=CC(=O)C=C[C@]5(C)[C@@]4(F)[C@@H](O)C[C@]3(C)[C@]2(C(=O)CO)O1 [Fluocinolone acetonide] | 1 | 1.01 | 1.02 | 1 | 0.975 | 0.967 | 1 | 0.993
7 | Cn1cnc([N+](=O)[O-])c1Sc1ncnc2[nH]cnc12 [Azathioprine] | 1 | 0.992 | 1.01 | 1.01 | 0.955 | 0.92 | 1.02 | 0.998
8 | CCN(CC)CCNC(=O)COc1ccc(OC)cc1 [Mefexamide hydrochloride] | 1 | 0.982 | 0.995 | 1.01 | 0.988 | 0.97 | 1.01 | 0.998
9 | NC[C@@H]1O[C@@H](O[C@H]2[C@H](O)[C@@H](O[C@H]3O[C@H](CO)[C@@H](O)[C@H](N)[C@H]3O)[C@H](N)C[C@@H]2N)[C@@H](O)[C@H](O)[C@H]1O [Kanamycin A sulfate] | 1.01 | 1.03 | 1.05 | 1 | 1.01 | 0.992 | 1.01 | 1.01
10 | OCCN1CCN(CCCN2c3ccccc3Sc3ccc(Cl)cc32)CC1 [Perphenazine] | 0.99 | 0.975 | 0.91 | 1.01 | 1.01 | 0.989 | 1 | 0.929
11 | CC1=C(/C=C/C(C)=C/C=C/C(C)=C\C(=O)O)C(C)(C)CCC1 [Isotretinoin] | 0.994 | 0.992 | 1 | 1 | 1.01 | 0.989 | 0.999 | 1
12 | CC1=C(CC(=O)O)c2cc(F)ccc2/C1=C\c1ccc([S+](C)[O-])cc1 (configuration not stated) [Sulindac] | 0.976 | 0.994 | 1.01 | 1.03 | 0.996 | 0.968 | 1 | 0.984
13 | Nc1nc(NC2CC2)c2ncn([C@H]3C=C[C@@H](CO)C3)c2n1 [Abacavir sulfate] | 1.01 | 0.989 | 0.989 | 0.971 | 0.989 | 1.01 | 1.01 | 1
14 | CCOc1ccccc1OC(c1ccccc1)C1CNCCO1 (configuration not stated) [Reboxetine mesylate] | 0.991 | 0.986 | 1.01 | 0.995 | 1.01 | 1.01 | 1 | 0.988
15 | CO[C@@]1(NC(=O)CSCC#N)C(=O)N2C(C(=O)O)=C(CSc3nnnn3C)CS[C@@H]21 [Cefmetazole sodium salt] | 0.00445 (active) | 0.0256 (active) | 0.337 (active) | 0.139 (active) | 0.0391 (active) | 0.03 (active) | 0.00692 (active) | 0.00805 (active)
16 | CN1CCN(CCCN2c3ccccc3Sc3ccc(Cl)cc32)CC1 [Prochlorperazine dimaleate] | 1.01 | 1.02 | 0.947 | 1 | 1.01 | 0.981 | 0.996 | 0.892
17 | COc1c(N2CCNC(C)C2)c(F)cc2c(=O)c(C(=O)O)cn(C3CC3)c12 (configuration not stated) [Gatifloxacin] | 0.0102 (active) | 0.0167 (active) | 0.0355 (active) | 0.0287 (active) | 0.0163 (active) | 0.0109 (active) | 0.0104 (active) | 0.0044 (active)
18 | C=CC1=C(C(=O)O)N2C(=O)[C@@H](NC(=O)/C(=N\O)c3csc(N)n3)[C@H]2SC1 [Cefdinir] | 0.00595 (active) | 0.00663 (active) | 0.0728 (active) | 0.023 (active) | 0.0139 (active) | 0.0141 (active) | 0.0086 (active) | 0.00501 (active)
19 | CCSc1ccc2c(c1)N(CCCN1CCN(C)CC1)c1ccccc1S2 [Thiethylperazine maleate] | 1 | 1.02 | 0.983 | 0.99 | 1 | 1 | 0.996 | 0.91
20 | CN(C)CCOc1ccc(/C(=C(/CCCl)c2ccccc2)c2ccccc2)cc1 [Toremifene] | 1.01 | 1.05 | 1.05 | 1.06 | 0.973 | 1.01 | 1.02 | 0.983
21 | CC1(C)O[C@@H]2C[C@H]3[C@@H]4CCC5=CC(=O)CC[C@]5(C)[C@@]4(F)[C@@H](O)C[C@]3(C)[C@]2(C(=O)CCl)O1 [Halcinonide] | 1 | 1.03 | 0.99 | 1 | 0.993 | 1 | 1.02 | 0.967
22 | COc1ccccc1N1CCN(CCCNc2cc(=O)n(C)c(=O)n2C)CC1 [Urapidil hydrochloride] | 1.01 | 0.992 | 0.984 | 1 | 0.976 | 0.976 | 1 | 0.992
23 | CCC1NC(=O)c2cc(S(N)(=O)=O)c(Cl)cc2N1 (configuration not stated) [Quinethazone] | 1.01 | 1.03 | 1.05 | 1.01 | 1.06 | 1.12 | 1.01 | 1.01
24 | C/C(=C(\CCOP(=O)(O)O)SC(=O)c1ccccc1)N(C=O)Cc1cnc(C)nc1N [Benfotiamine] | 0.997 | 0.982 | 0.996 | 0.988 | 1.02 | 1.03 | 1.01 | 0.999
25 | NC[C@@H]1O[C@H](O[C@H]2[C@@H](O)[C@H](O[C@@H]3[C@@H](O)[C@H](N)C[C@H](N)[C@H]3O[C@H]3O[C@H](CO)[C@@H](O)[C@H](O)[C@H]3N)O[C@@H]2CO)[C@H](N)[C@@H](O)[C@@H]1O [Paromomycin sulfate] | 1.01 | 0.993 | 1.01 | 0.997 | 1 | 0.991 | 1 | 1
26 | NNC(=O)c1ccncc1 [Isoniazid] | 1.02 | 1.04 | 1.05 | 0.942 | 1.04 | 1.07 | 1.01 | 0.989
27 | O=P(O)(O)C(Cl)(Cl)P(=O)(O)O [Clodronate disodium] | 0.986 | 0.993 | 0.964 | 0.991 | 1 | 1.01 | 0.997 | 0.986
28 | CCn1cc(C(=O)O)c(=O)c2cc(F)c(N3CCNCC3)nc21 [Enoxacin] | 0.00943 (active) | 0.0451 (active) | 0.033 (active) | 0.0435 (active) | 0.136 | 0.419 | 0.00979 (active) | 0.00708 (active)
29 | CNCC(O)c1ccc(OC(=O)C(C)(C)C)c(OC(=O)C(C)(C)C)c1 (configuration not stated) [Dipivefrin hydrochloride] | 1.01 | 1.04 | 1.05 | 1.01 | 1.02 | 1.03 | 1.02 | 0.953
